Three molecules from PubChem BioAssay (EPA / NIEHS) can be followed below.

The structures appear in SMILES notation. Active and inactive are the calls of the source. The calls were made as follows: active = hit-call score of the fitted dose curve at least 0.9, where 1 is the maximum; inactive = score below 0.9.

As usually defined, the AC50 is the concentration giving half of the maximal activity seen.

Holding throughout (settings): mRNA level, 48 h; actives raise or lower the signal
Read-out in one experiment: BCL2L11 (gene 10018)
The experiment can be described thus: LTEA_HepaRG_BCL2L11: Life Technologies and Expression Analysis (LTEA) Assay for Bcl-2 (BCL2L11) gene using HepaRG (AID 2283473). The procedure, abridged: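 Cells were plated, cultured 48 h, switched to serum-free induction medium, then dosed in duplicate for 48 h at eight half-log concentrations up to 100 uM. Lysates underwent RNA isolation and TaqMan qRT-PCR; gain or loss versus DMSO was fitted.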

Read-out in experiment [1]: Apolipoprotein A-V (APOA5) gene, APOA5 (gene 116519)
The experiment can be described thus: LTEA_HepaRG_APOA5: Life Technologies and Expression Analysis (LTEA) Assay for Apolipoprotein A-V (APOA5) gene using HepaRG (AID 2283474). The procedure, abridged: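 Human liver HepaRG cells are treated 48 h with test chemicals (100 uM top, half-log dilutions, 0.5% DMSO). APOA5 mRNA induction or loss is measured by qRT-PCR relative to vehicle.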

Read-out in experiment [2]: Apoptosis regulator Bcl-2 (Homo sapiens) (UniProt P10415)
The experiment can be described thus: LTEA_HepaRG_BCL2: Life Technologies and Expression Analysis (LTEA) Assay for Bcl-2 gene using HepaRG (AID 2283475). Put shortly:
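Differentiated HepaRG cells in serum-free induction medium were exposed for 48 h to eight half-log concentrations up to 100 uM in 0.5% DMSO, in duplicate. BCL2 mRNA was quantified by TaqMan qRT-PCR normalised to ACTB, GAPDH and POLR2A, with bidirectional fitting versus DMSO.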

Read-out in experiment [3]: Bcl-2 (BID) gene, BID (gene 637)
Put plainly: LTEA_HepaRG_BID: Life Technologies and Expression Analysis (LTEA) Assay for Bcl-2 (BID) gene using HepaRG (AID 2283476). The procedure, abridged: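 Differentiated HepaRG cells in serum-free induction medium were exposed in duplicate for 48 h to eight half-log concentrations up to 100 uM in 0.5% DMSO. BID mRNA was quantified by qRT-PCR, normalized to ACTB, GAPDH and POLR2A.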

Read-out in another experiment: Caspase-3 (Homo sapiens) (UniProt P42574)
Put plainly: LTEA_HepaRG_CASP3: Life Technologies and Expression Analysis (LTEA) Assay for cysteine-aspartic acid protease (CASP3) using HepaRG (AID 2283477). Put shortly:
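In HepaRG liver cells dosed for 48 h at up to 100 uM (eight-point, duplicate), CASP3 expression changes are scored by qRT-PCR. Activity is fitted in both directions with 0.5% DMSO as baseline.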

Read-out in experiment [4]: Cytochrome P450 (CYP24A1), CYP24A1 (gene 1591)
The experiment can be described thus: LTEA_HepaRG_CYP24A1: Life Technologies and Expression Analysis (LTEA) Assay for Cytochrome P450 (CYP24A1) using HepaRG (AID 2283478). Put shortly:
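Human liver HepaRG cultures receive each chemical for 48 h across an eight-point half-log series topping at 100 uM in 0.5% DMSO. Induction or suppression of CYP24A1 mRNA is scored relative to vehicle after housekeeping-gene normalization.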

Read-out in experiment [5]: Cytochrome P450 (CYP1A2), CYP1A2 (gene 1544)
The experiment can be described thus: LTEA_HepaRG_CYP1A2: Life Technologies and Expression Analysis (LTEA) Assay for Cytochrome P450 (CYP1A2) using HepaRG (AID 2283479). The procedure, abridged:
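Assesses CYP1A2 mRNA in human HepaRG liver cells after 48 h chemical exposure at up to 100 uM. Values come from qRT-PCR with bidirectional curve fitting relative to DMSO.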

Read-out in experiment [6]: cysteine-aspartic acid protease (CASP8), CASP8 (gene 841)
The experiment can be described thus: LTEA_HepaRG_CASP8: Life Technologies and Expression Analysis (LTEA) Assay for cysteine-aspartic acid protease (CASP8) using HepaRG (AID 2283480). The procedure, abridged: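 HepaRG, 48 h exposure, duplicate wells; 8 conc, half-log from 100 uM, 0.5% DMSO. Serum-free induction medium. CASP8 mRNA by TaqMan qRT-PCR, norm. ACTB/GAPDH/POLR2A; gain/loss fitted vs DMSO.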

Read-out in experiment [7]: Cytochrome P450 (CYP2B6), CYP2B6 (gene 1555)
Put plainly: LTEA_HepaRG_CYP2B6: Life Technologies and Expression Analysis (LTEA) Assay for Cytochrome P450 (CYP2B6) using HepaRG (AID 2283481). The procedure, abridged:
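Using 48 h treatment of HepaRG cells in serum-free induction medium, concentrations spanned half-log steps from 100 uM in 0.5% DMSO vehicle. CYP2B6 mRNA induction or loss is scored by qRT-PCR against DMSO.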

Read-out in experiment [8]: Cytochrome P450 2C19 (Homo sapiens) (UniProt P33261)
Put plainly: LTEA_HepaRG_CYP2C19: Life Technologies and Expression Analysis (LTEA) Assay for CYP2C19 using HepaRG (AID 2283482). The procedure, abridged: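 Human HepaRG liver cells received test chemicals for 48 h (highest 100 uM, half-log dilutions in 0.5% DMSO). CYP2C19 mRNA induction or loss is read by multiplexed qRT-PCR and fitted in both directions versus vehicle.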

Read-out in a further experiment: CYP2C8 (gene 1558)
Put plainly: LTEA_HepaRG_CYP2C8: Life Technologies and Expression Analysis (LTEA) Assay for CYP2C8 using HepaRG (AID 2283483). Put shortly:
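CYP2C8 mRNA induction or loss, by qRT-PCR normalized to ACTB/GAPDH/POLR2A, is read in HepaRG cells after 48 h treatment. Concentrations run from 100 uM down in half-log dilutions, with 0.5% DMSO as vehicle and baseline.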

Read-out in another experiment: CYP2C9 (gene 1559)
Put plainly: LTEA_HepaRG_CYP2C9: Life Technologies and Expression Analysis (LTEA) Assay for CYP2C9 using HepaRG (AID 2283484). The procedure, abridged: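 Cells plated 48 h, switched to serum-free induction medium, then treated in duplicate for 48 h at eight concentrations (max 100 uM, 0.5% DMSO). RNA then analysed by qRT-PCR for CYP2C9; curves fitted in both directions relative to DMSO.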

Read-out in a further experiment: CYP2E1 (gene 1571)
Put plainly: LTEA_HepaRG_CYP2E1: Life Technologies and Expression Analysis (LTEA) Assay for CYP2E1 using HepaRG (AID 2283485). Put shortly:
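HepaRG cells in serum-free induction medium exposed 48 h to test chemicals, 8 half-log concentrations up to 100 uM in 0.5% DMSO, duplicate. CYP2E1 mRNA by qRT-PCR, normalized to ACTB, GAPDH, POLR2A; bidirectional fit versus DMSO.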

Read-out in a further experiment: CYP4A11 (gene 1579)
Put plainly: LTEA_HepaRG_CYP4A11: Life Technologies and Expression Analysis (LTEA) Assay for CYP4A11 using HepaRG (AID 2283486). Put shortly: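 Readout is CYP4A11 mRNA induction or suppression (qRT-PCR, ACTB/GAPDH/POLR2A normalization) in human HepaRG cells after 48 h chemical treatment, concentrations to 100 uM in 0.5% DMSO, fitted bidirectionally against vehicle.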

Read-out in experiment [9]: Cytochrome P450 3A4 (Homo sapiens) (UniProt P08684)
The experiment can be described thus: LTEA_HepaRG_CYP3A4: Life Technologies and Expression Analysis (LTEA) Assay for CYP3A4 using HepaRG (AID 2283487). The procedure, abridged: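 Differentiated HepaRG cells in serum-free induction medium exposed in duplicate for 48 h to 8 half-log concentrations up to 100 uM in 0.5% DMSO. CYP3A4 mRNA measured by qRT-PCR normalized to ACTB, GAPDH and POLR2A; bidirectional fit versus DMSO.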

Read-out in experiment [10]: DNA damage-inducible transcript 3 (DDIT3), DDIT3 (gene 1649)
The experiment can be described thus: LTEA_HepaRG_DDIT3: Life Technologies and Expression Analysis (LTEA) Assay for DNA damage-inducible transcript 3 (DDIT3) using HepaRG (AID 2283488). The procedure, abridged:
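Differentiated human HepaRG cells in serum-free induction medium were exposed in duplicate for 48 h to 8 concentrations (top 100 uM, half-log steps, 0.5% DMSO). DDIT3 mRNA measured by TaqMan qRT-PCR, normalized to ACTB/GAPDH/POLR2A; bidirectional fit versus DMSO.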

Read-out in experiment [11]: Pro-epidermal growth factor (Homo sapiens) (UniProt P01133)
Put plainly: LTEA_HepaRG_EGF: Life Technologies and Expression Analysis (LTEA) Assay for Epidermal growth factor (EGF) using HepaRG (AID 2283489). Put shortly:
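EGF expression changes in human HepaRG cells are scored by bidirectional fitting relative to 0.5% DMSO controls. Chemicals are tested at eight half-log concentrations up to 100 uM for 48 h in serum-free induction medium.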

Read-out in experiment [12]: Early growth response protein 1 (EGR1) transcription factor, EGR1 (gene 1958)
The experiment can be described thus: LTEA_HepaRG_EGR1: Life Technologies and Expression Analysis (LTEA) Assay for Early growth response protein 1 (EGR1) transcription factor using HepaRG (AID 2283490). Put shortly: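 Read-out is EGR1 mRNA level by qRT-PCR, normalized to three housekeeping genes and analysed for gain or loss of signal against 0.5% DMSO. Source cells: human HepaRG, treated 48 h at up to 100 uM in half-log dilutions.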

Read-out in experiment [13]: Ezrin (EZR), EZR (gene 7430)
Put plainly: LTEA_HepaRG_EZR: Life Technologies and Expression Analysis (LTEA) Assay for Ezrin (EZR) using HepaRG (AID 2283491). The procedure, abridged: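 Differentiated human HepaRG cells, 48 h after plating, were exposed in serum-free induction medium for 48 hours to eight half-log concentrations up to 100 uM in 0.5% DMSO. EZR mRNA was measured by TaqMan qRT-PCR, normalized to ACTB, GAPDH and POLR2A, and fitted bidirectionally against DMSO.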

Read-out in experiment [14]: Cytochrome P450 3A7 (Homo sapiens) (UniProt P24462)
The experiment can be described thus: LTEA_HepaRG_CYP3A7: Life Technologies and Expression Analysis (LTEA) Assay for CYP3A7 using HepaRG (AID 2283492). Put shortly: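 Cells were thawed, plated, cultured 48 h, then treated for a further 48 h with chemicals (eight-point half-log series from 100 uM, 0.5% DMSO). RNA was isolated and CYP3A7 expression quantified by qRT-PCR normalised to ACTB, GAPDH and POLR2A.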

Chain of Cytochrome P450 3A4 (Homo sapiens) (P08684 whole entry, looked up): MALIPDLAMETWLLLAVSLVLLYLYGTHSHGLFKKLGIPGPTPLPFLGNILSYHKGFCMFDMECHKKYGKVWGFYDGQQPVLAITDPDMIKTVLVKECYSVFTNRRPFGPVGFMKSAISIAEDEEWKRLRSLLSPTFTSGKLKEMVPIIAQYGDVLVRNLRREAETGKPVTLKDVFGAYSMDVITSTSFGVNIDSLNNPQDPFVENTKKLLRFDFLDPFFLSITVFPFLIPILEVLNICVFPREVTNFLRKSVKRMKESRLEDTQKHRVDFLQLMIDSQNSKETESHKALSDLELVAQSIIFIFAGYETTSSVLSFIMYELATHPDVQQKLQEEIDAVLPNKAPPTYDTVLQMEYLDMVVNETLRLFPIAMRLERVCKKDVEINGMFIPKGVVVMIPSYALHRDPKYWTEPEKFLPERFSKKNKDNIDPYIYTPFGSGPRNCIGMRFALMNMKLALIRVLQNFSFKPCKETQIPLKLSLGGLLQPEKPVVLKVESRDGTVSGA
Chain of Apoptosis regulator Bcl-2 (Homo sapiens) (P10415 whole entry, looked up): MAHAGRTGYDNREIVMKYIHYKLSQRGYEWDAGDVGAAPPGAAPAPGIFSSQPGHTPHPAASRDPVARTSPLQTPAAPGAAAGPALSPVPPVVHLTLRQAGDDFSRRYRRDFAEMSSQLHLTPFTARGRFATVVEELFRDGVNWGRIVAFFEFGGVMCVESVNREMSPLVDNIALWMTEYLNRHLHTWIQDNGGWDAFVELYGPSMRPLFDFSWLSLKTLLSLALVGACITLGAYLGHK
Chain of Caspase-3 (Homo sapiens) (P42574 whole entry, looked up): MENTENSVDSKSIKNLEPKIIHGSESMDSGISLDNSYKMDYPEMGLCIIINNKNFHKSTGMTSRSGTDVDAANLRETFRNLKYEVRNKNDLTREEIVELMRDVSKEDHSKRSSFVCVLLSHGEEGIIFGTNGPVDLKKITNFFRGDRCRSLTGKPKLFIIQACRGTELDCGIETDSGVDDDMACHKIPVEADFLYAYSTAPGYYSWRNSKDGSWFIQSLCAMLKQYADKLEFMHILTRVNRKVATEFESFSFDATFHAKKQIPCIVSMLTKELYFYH
Chain of Cytochrome P450 2C19 (Homo sapiens) (P33261 whole entry, looked up): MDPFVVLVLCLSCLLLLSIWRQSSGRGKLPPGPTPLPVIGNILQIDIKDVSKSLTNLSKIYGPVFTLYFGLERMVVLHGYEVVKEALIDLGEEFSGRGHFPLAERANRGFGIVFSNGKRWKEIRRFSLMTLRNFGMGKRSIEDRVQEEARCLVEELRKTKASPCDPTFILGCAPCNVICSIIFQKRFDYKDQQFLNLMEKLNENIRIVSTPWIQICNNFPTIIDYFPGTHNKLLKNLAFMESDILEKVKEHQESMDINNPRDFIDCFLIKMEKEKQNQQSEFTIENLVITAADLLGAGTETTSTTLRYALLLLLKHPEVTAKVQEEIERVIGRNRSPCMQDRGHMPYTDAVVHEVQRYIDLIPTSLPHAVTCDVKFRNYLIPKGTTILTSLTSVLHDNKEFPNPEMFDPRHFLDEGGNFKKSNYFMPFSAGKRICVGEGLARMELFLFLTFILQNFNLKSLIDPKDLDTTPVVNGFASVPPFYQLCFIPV
Chain of Cytochrome P450 3A7 (Homo sapiens) (P24462 whole entry, looked up): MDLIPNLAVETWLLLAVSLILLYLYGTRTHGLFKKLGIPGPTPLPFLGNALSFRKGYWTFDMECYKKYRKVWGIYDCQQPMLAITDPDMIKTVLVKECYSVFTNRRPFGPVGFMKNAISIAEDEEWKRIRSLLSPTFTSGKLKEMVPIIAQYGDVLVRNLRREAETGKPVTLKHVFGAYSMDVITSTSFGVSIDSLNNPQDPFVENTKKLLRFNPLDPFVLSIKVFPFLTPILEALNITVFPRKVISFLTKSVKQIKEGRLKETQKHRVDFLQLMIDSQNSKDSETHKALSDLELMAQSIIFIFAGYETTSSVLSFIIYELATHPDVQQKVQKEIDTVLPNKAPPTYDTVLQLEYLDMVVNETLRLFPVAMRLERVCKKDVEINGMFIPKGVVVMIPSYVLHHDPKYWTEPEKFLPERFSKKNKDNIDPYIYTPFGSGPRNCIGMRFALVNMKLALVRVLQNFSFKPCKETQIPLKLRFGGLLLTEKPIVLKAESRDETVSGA

`CCCCCCCCO`: the molecule was classed as inactive (with BCL2L11 (gene 10018); in experiment [1]; in experiment [2]; in experiment [3]; with Caspase-3 (Homo sapiens); in [4]). In addition, the call (in [5]; in [6]; in [7]; in experiment [8]; in the experiment with CYP2C8 (gene 1558); in the experiment with CYP2C9 (gene 1559)) was inactive. The result (with CYP2E1 (gene 1571); in the experiment with CYP4A11 (gene 1579); in experiment [9]; in experiment [10]; in experiment [11]; in experiment [12]) was inactive. In addition, the molecule was classed as inactive in experiment [13] and in experiment [14].
Regarding `CNS(=O)(=O)c1cc(C(=O)N2CCC(CCN3C4CCC3CC(n3c(C)nc5ccccc53)C4)(c3cccc(F)c3)CC2)c(Cl)cc1F` (stereo not given), the result (with BCL2L11 (gene 10018); in [3]; with Caspase-3 (Homo sapiens); in experiment [4]; in experiment [6]; in [9]) was inactive. Also, the outcome in experiment [11] and in [12] was inactive. Also, the AC50 in [1] is 30.5 µM (active); in experiment [2], 27.4 µM (active); in [5] it was 27.2 µM (active); in [7], 21.7 µM (active); in experiment [8], 50 µM (active); in the experiment with CYP2C8 (gene 1558), 25.7 µM (active). For the same molecule, the AC50 was 19.2 µM (active) in the experiment with CYP2C9 (gene 1559); 17.7 µM (active) in the experiment with CYP2E1 (gene 1571); 18.5 µM (active) in the experiment with CYP4A11 (gene 1579); 29 µM (active) in experiment [10]; 29.6 µM (active) in experiment [13]; 9.92 µM (active) in experiment [14].
With `Nc1ccc(Nc2ccccc2)cc1`, the result (in the experiment with BCL2L11 (gene 10018); in experiment [1]; in experiment [2]; in experiment [3]; with Caspase-3 (Homo sapiens); in experiment [4]) was inactive. Further, the outcome (in [6]; in experiment [8]; with CYP2C8 (gene 1558); with CYP2C9 (gene 1559); in the experiment with CYP4A11 (gene 1579); in [9]) was inactive. Further, the call in experiment [10], in experiment [11], in experiment [12] and in [13] was inactive. For the same molecule, the AC50 in [5] is 4.54 µM (active); in experiment [7] it was 33.7 µM (active); in the experiment with CYP2E1 (gene 1571), 71.2 µM (active); in experiment [14] it was 62.7 µM (active).
